Experimental data from PubChem BioAssay AID694 (Emory University Molecular Libraries Screening Center, 2007).
The whole screen tested about 1,300 compounds, of which about 25 (2%) were called active. How the calls were made is not given here. Shown is part of a subset that was picked to be rich in actives.

Target: Estrogen receptor (Homo sapiens) (UniProt P03372)
Test: ERα coactivator peptide binding inhibitors, primary screen, biochemical, LOPAC library, TR-FRET (AID 694);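 further: receptor was agonist-bound with estradiol present during the assay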
Conditions: TR-FRET ERalpha-coactivator peptide binding, stronger effect = higher value

Estrogen receptor (Homo sapiens), sequence (P03372 whole entry, looked up): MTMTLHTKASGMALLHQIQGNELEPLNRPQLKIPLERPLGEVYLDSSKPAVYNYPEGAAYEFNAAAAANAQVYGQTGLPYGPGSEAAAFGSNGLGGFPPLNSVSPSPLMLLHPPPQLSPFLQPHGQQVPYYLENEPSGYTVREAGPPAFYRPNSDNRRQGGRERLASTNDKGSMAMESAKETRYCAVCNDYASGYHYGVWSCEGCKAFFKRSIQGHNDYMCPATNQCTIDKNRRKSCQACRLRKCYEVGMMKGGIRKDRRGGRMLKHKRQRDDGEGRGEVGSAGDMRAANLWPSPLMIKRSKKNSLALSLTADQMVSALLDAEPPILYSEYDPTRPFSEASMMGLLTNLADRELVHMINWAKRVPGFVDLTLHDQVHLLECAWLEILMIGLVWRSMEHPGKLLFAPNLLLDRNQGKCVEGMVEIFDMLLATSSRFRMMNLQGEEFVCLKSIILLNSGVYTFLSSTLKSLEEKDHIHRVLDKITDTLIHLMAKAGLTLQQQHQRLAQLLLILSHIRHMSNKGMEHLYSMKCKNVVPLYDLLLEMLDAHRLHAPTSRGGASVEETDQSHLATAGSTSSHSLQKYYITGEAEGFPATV

SMILES	inhibition (at 45 µM)	inhibition (inhibition, at 15 µM) [%]
Nc1nc(SCc2ccc([N+](=O)[O-])cc2)c2ncn([C@@H]3O[C@H](CO)[C@H](O)C3O)c2n1 (some centres undefined)	-19.1% (inactive)	-4.91
COc1ccccc1N1CCN(CCCNc2c(C)c(=O)n(C)c(=O)n2C)CC1	-0.24% (inactive)	1.69
NC(N)=[N+]1CCc2ccccc2C1	-8.81% (inactive)	1.64
NC(N)=NCCCCN=C(N)N	-1.43% (inactive)	22.8
O=C(O)CNC(=O)C(CS)Cc1ccccc1 (centres undefined)	-3.83% (active)	50.5
C/C=C1\C(=O)CC2C3CCC4=CC(=O)CC[C@]4(C)C3CC[C@]12C (some centres undefined)	-2.62% (inactive)	-5.45
Oc1cc(O)cc(/C=C/c2ccc(O)c(O)c2)c1	70.5% (inactive)	32.3
CC(=O)NCCc1ccc(O)c(O)c1	-22% (inactive)	-4.7
Cc1nc(N=Nc2ccc(C(=O)O)cc2)c(COP(=O)(O)O)c(C=O)c1O	6.52% (inactive)	-0.22
CCCCN1CCC(COC(=O)c2cc(Cl)c(N)c3c2OCCO3)CC1	-8.8% (inactive)	-4.44
C=Cc1c(C)c2cc3[nH]c(cc4nc(cc5nc(cc1[nH]2)C(C)=C5CCC(=O)O)C(CCC(=O)O)=C4C)c(C)c3C=C	93.6% [fluorescence artefact?] (active)	73.7
OCC1NCC(O)C(O)C1O (centres undefined)	-2.36% (inactive)	-2.41
NC(CCCP(=O)(O)O)C(=O)O (centres undefined)	-8.81% (inactive)	-3.89
O=S(=O)(O)C1CCNCC1	1.25% (inactive)	4.59
O=c1c(O)c(-c2ccc(O)c(O)c2)oc2cc(O)cc(O)c12	59.6% (inactive)	26.6
CCCCCCC/C=C\CCCCCCCCC(=O)O	63.2% (inactive)	46.6
COc1ccc(CCNC[C@@H](O)c2ccc(O)cc2)cc1OC	1.27% (inactive)	1.3
Nc1ncn([C@@H]2O[C@H](CO)[C@@H](O)[C@H]2O)c(=O)n1	-1.93% (inactive)	-4.32
Cc1scc2c1N(C(=O)CN1CCN(C)CC1)c1ccccc1NC2=O	-3.58% (inactive)	-4.27
Cc1c(CC(C)(C)C(=O)O)n(Cc2ccc(Cl)cc2)c2ccc(F)cc12	9.14% (inactive)	5.8
N#C/C(=C\c1ccc(O)c(O)c1)C(=O)c1ccc(O)c(O)c1	59.5% [fluorescence artefact?] (active)	57.3

SMILES	inhibition (at 45 µM)	inhibition (inhibition, at 15 µM) [%]
CCCCC#Cc1nc(N)c2ncn([C@@H]3O[C@H](C(=O)NCC)[C@@H](O)[C@H]3O)c2n1	-0.57% (inactive)	5.8
CSc1nc(N)c2ncn([C@@H]3O[C@H](COP(=O)(O)OP(=O)(O)O)[C@H](O)C3O)c2n1 (some centres undefined)	2.87% (inactive)	-1.28
N[C@@H](CCC(=O)N[C@H](CSN=O)C(=O)NCC(=O)O)C(=O)O	1.19% (inactive)	3.44
Oc1ccc(O)cc1	0.27% (inactive)	-2.06
CCSC(=N)N	-21.8% (inactive)	0.66
Cc1cccc(C)c1OCC(N)C(C)C (centres undefined)	-0.93% (inactive)	-1.42
O=c1[nH]cnc2[nH]ncc12	-22.8% (inactive)	-0.71
COc1ccc2c(c1)c(CC(=O)N1CCOCC1)c(C)n2C(=O)c1ccc(Cl)cc1	2.58% (inactive)	0.53
Nn1nnc2ccccc21	-3.33% (inactive)	-2.11
CC1=C(C(=O)O)N2C(=O)[C@@H](NC(=O)C(N)c3ccccc3)[C@H]2SC1 (some centres undefined)	-5% (inactive)	-4.71
CC(C)C[C@H](N)CSSC[C@@H](N)CC(C)C	0.5% (inactive)	-0.82
O=C(O)c1cc([N+](=O)[O-])ccc1NCCCc1ccccc1	1.89% (inactive)	-3.54
N=c1nc(N2CCCCC2)cc(N)n1O	2.01% (inactive)	-3.53
Cc1cc(NC(=O)Nc2ccc3c(ccn3C)c2)sn1	0.07% (inactive)	-2
O=Nc1ccc2oc(=O)ccc2c1	0.4% (inactive)	0.59
COC(=O)[C@H](NC(=O)c1cc(-c2ccccc2)nc2ccccc12)c1ccccc1	1.85% (inactive)	2.38
CCCCCCCCCCCCCCCC(=O)OC(CC(=O)O)C[N+](C)(C)C (centres undefined)	12.7% (inactive)	4.2
CCCCCN(CCCCC)C(=O)C(CCC(=O)O)NC(=O)c1ccc(Cl)c(Cl)c1 (centres undefined)	0.49% (inactive)	8.19
NC(=NCCC[C@H](N)C(=O)O)NO	3.2% (inactive)	2.74
OC[C@H]1O[C@@H](n2cnc3c(N[C@H]4CC5CCC4C5)ncnc32)[C@H](O)[C@@H]1O (some centres undefined)	-7.11% (inactive)	-3.27
CCCCCC(O)CCCC(=O)O (centres undefined)	-5.09% (inactive)	11.3

SMILES	inhibition (at 45 µM)	inhibition (inhibition, at 15 µM) [%]
Oc1ccc(-c2nc(-c3ccc(F)cc3)c(-c3ccncc3)[nH]2)cc1	-3.04% (inactive)	-1.6
CC[N+](C)(C)Cc1ccccc1Br	-6.37% (inactive)	-2.6
Nc1nc(OCc2ccccc2)c2[nH]cnc2n1	-3.48% (inactive)	-5.45
CC(C)(Sc1ccc(CCN(CCCCC2CCCCC2)C(=O)NC2CCCCC2)cc1)C(=O)O	43.1% (inactive)	8.46
Nc1nc(Cl)nc2c1ncn2[C@@H]1O[C@H](COP(=O)(O)OP(=O)(O)OP(=O)(O)O)[C@H](O)C1O (some centres undefined)	-8.59% (inactive)	-0.94
CN[C@H]1CC[C@@H](c2ccc(Cl)c(Cl)c2)c2ccccc21	4.49% (inactive)	4.91
COc1ccccc1NC(=O)Nc1nc(-c2cccnc2)nc2ccccc12	7.9% (inactive)	4.04
CN1C(C)(C)CCCC1(C)C	-1.09% (inactive)	-2.02
Cc1cc(C)c(NC(=O)C[C@H](CC(=O)O)c2cccc3ccccc23)c(C(=O)N2CCC3(CCCC3)CC2)c1	4.81% (active)	53
CN(C)CCCO[C@@H]1[C@H]2OC(C)(C)O[C@H]2O[C@@H]1C(O)CO (some centres undefined)	6.83% (inactive)	-5.23
CC(C)(C)c1ccc(S(=O)(=O)/C=C/C#N)cc1	-4.31% (inactive)	-2.91
NCCC(=O)NCCc1cnc[nH]1	-9.27% (inactive)	2.24
O=C(O)Cc1ccc(O)c(O)c1	13.3% (inactive)	9.47
O=[N+]([O-])c1cccc2c(Br)[nH]nc12	-0.31% (inactive)	-5.48
O=c1c(O)c(-c2cc(O)c(O)c(O)c2)oc2cc(O)cc(O)c12	84% [fluorescence artefact?] (active)	62.7
CCN1CCc2nc(N)oc2CC1	-3.72% (inactive)	-5.11
CN1CCc2cc(Cl)c(O)cc2[C@@H](c2ccccc2)C1	1.68% (inactive)	0.35
COc1ccc2[nH]c(I)c(CCNC(C)=O)c2c1	-2.05% (inactive)	-4.11
NCCSSCCN	-10.9% (inactive)	-6.09
Cn1cnc2c(NCc3ccccc3)nc(NCCO)nc21	3.75% (inactive)	1.76
CN(C)CCN(Cc1cccs1)c1ccccn1	0.3% (inactive)	3.28

SMILES	inhibition (at 45 µM)	inhibition (inhibition, at 15 µM) [%]
O=C(/C=C/c1ccc(O)cc1)c1ccc(O)cc1O	10.8% (inactive)	-3.98
CN[C@H](CC(=O)O)C(=O)O	-0.69% (inactive)	-0.99
CCCn1c(=O)c2[nH]c(-c3ccc(OCC(=O)Nc4ccc(C#N)cc4)cc3)nc2n(CCC)c1=O	46.8% (inactive)	8.2
O=C(O)C1=CC(=C(c2ccc(O)c(C(=O)O)c2)c2ccc(O)c(C(=O)O)c2)C=CC1=O	88.6% [fluorescence artefact?] (active)	76
Cc1nc(N=Nc2cc(S(=O)(=O)O)c3cc([N+](=O)[O-])cc(S(=O)(=O)O)c3c2)c(COP(=O)(O)O)c(C=O)c1O	60.6% (inactive)	46.2
N.N.N.N.N.N.N.N.N.N.N.N.N.N.O.O.[Cl-].[Cl-].[Cl-].[Cl-].[Cl-].[Cl-].[Ru+4].[Ru+5].[Ru+5]	100% [fluorescence artefact?] (active)	99.8
Brc1ccc([C@H]2CN3CCSC3=N2)cc1	-14.5% (inactive)	-5.52
NS(=O)(=O)c1cc2c(cc1Cl)NC=NS2(=O)=O	-2.72% (inactive)	1.82
C=CCN1CCc2c(cc(O)c(O)c2Cl)C(c2ccccc2)C1 (centres undefined)	-1.29% (inactive)	-1.34
Nc1ncnc2c1nc(Sc1ccc(Cl)cc1)n2C1OC2COP(=O)(O)O[C@@H]2[C@@H]1O (some centres undefined)	2.25% (inactive)	-0.54
Nc1nc(N)c2nc(CNc3ccc(C(=O)NC(CCC(=O)O)C(=O)O)cc3)cnc2n1 (centres undefined)	1.53% (inactive)	-2.57
O=c1cc(O)cc(/C=C/c2ccc(O)c(O)c2)o1	5.73% (inactive)	4.2
CC(C)C[C@H](NC(=O)[C@H](O)[C@H](N)Cc1ccccc1)C(=O)O	-1.92% (inactive)	-0.07
C/C(=C\c1ccc(C(=O)O)cc1)c1ccc2c(c1)C(C)(C)CCC2(C)C	40.9% (inactive)	34.2
N#CC(Cc1ccc(O)c(O)c1)C(=O)N1CCc2ccccc21 (centres undefined)	4.21% (inactive)	-5.26
C[C@@H](NC(=O)/C(C#N)=C/c1ccc(O)c(O)c1)c1ccccc1	2.49% (inactive)	3.07
COc1ccccc1N1CCN(CCN(C(=O)c2ccc(F)cc2)c2ccccn2)CC1	-4.33% (inactive)	1.39
C[C@@H](Oc1ccc(Oc2cnc3ccc(Cl)cc3n2)cc1)C(=O)O	-0.82% (inactive)	-2.92
C[N+](C)(C)CC=O	0.73% (inactive)	-1.9
